Drawing on PubChem BioAssay (NCI), this text covers growth for 37 molecules.

About 83,000 compounds went through this panel and 20% of them were active in at least one assay; those are over-represented in the sample as a whole.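 How to read the values: 0–100, growth inhibition (40 = 60% inhibited); 0, no net growth; -100 to 0, cell death (-40 = 40% of starting cells died; -100 = all dead).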 Values without a mark were called inactive. The source made the active and inactive calls. Rule for the calls: active = growth percent below 10; inactive = the rest.

The first assay has as its system HOP-92 NSCLC. In words: NCI-60 one-dose screen, 48 h (100 = growth as untreated, 0 = no growth, -100 = all killed). The settings on record: 10 µM.
With `O=C(Nc1ccc(I)cc1F)c1cc(-c2ccc(F)cc2F)ccc1O`, the growth is -26.3% (active).

Regarding `CN1CCN(c2ccc(C(=O)/C=C/c3ccc(C#N)cc3)cc2)CC1`, the growth is 77.2%.

For `Cc1ccc([N+](=O)[O-])c(C(=O)Nc2ccc(-c3ccc4c(c3)NC(=O)/C4=C\c3ccc[nH]3)cc2)c1`, the growth is 109%.

On to `CN1CCO/C1=C(/NC(=O)c1ccc(Cl)cc1)[P+](c1ccccc1)(c1ccccc1)c1ccccc1`, for which the growth is 60.9%.

Turning to `CNCc1cccc2c1OCCCCCC[C@@](C)(O)CC1(CC1)S(=O)(=O)c1ccc(cc1)-c1cnc(N)c(n1)C(=O)N2`, the growth is -67.8% (active).

As for `Cc1cccc(NC(=O)CSc2nc3ccc(F)cc3c(=O)n2-c2ccc(Cl)cc2)c1C`, the growth is 26.9%.

With `CC(=O)OC[C@@]1(C)C2CC[C@]3(C)C(CC=C4C5CC(C)(C)CC[C@]5(C(=O)Nc5ccccc5)CC[C@]43C)[C@@]2(C)C[C@@H](OC(C)=O)[C@@H]1OC(C)=O` (some centres undefined), the growth was 40.1%.

With `CC1=C2C(=C[C@@](C)(COCOCCCl)[C@@H]2O)C(=O)[C@](C)(O)C12CC2`, the growth is -14.6% (active).

For `CCN1CCN(Cc2ccc(NC(=O)c3cccc(-n4cc(-c5ccc(NC(C)=O)nc5)nn4)c3)cc2C(F)(F)F)CC1`, the growth was 72.6%.

Consider `O=C(c1ccc(O)cc1)C1[C@H](c2ccc(Br)cc2)[C@@H](c2ccccc2)NC12C(=O)Nc1ccccc12` (some centres undefined), for which the growth was 8.1% (active).

In the case of `Nc1nnc(-c2c[nH]c3ccc(F)cc23)c(-c2c[nH]c3ncccc23)n1`, the growth is 81.8%.

For `O=C(c1ccc(Cl)cc1)C1[C@H](c2ccccc2Br)[C@@H](c2ccccc2)NC12C(=O)Nc1ccc(Cl)cc12` (some centres undefined), the growth was 23%.

For `Cc1ccc(NCC(=O)Nn2c(COc3ccccc3)nc3ccccc3c2=O)cc1`, the growth was 58.1%.

In the case of `NS(=O)(=O)c1ccc(N=Nc2c(O)n(CC(=O)Nc3ccccc3Br)c3ccccc23)cc1`, the growth was 38.7%.

As for `CN(C(=O)c1ccc(C(F)(F)F)cc1C(F)(F)F)c1sc2c(c1C#N)CCC(=O)C2`, the growth is 80.6%.

In the case of `CC(C)(C)Nc1nc2cc(Cl)c(Cl)cc2nc1S(C)(=O)=O`, the growth was -5.25% (active).

Turning to `Cc1ccc(/C(N)=N/c2sc(-c3ccccc3)nc2-c2ccccc2)cc1`, the growth was 90.2%.

As to `O=c1cc(-c2ccccc2)oc2cc(OCCCNCc3ccccc3)cc(O)c12`, the growth was -9.75% (active).

In the case of `CCOC(=O)C1NN(c2ccc(S(N)(=O)=O)cc2)c2nc3nc(-c4cccs4)cc(-c4cccs4)c3c(=O)n21` (centres undefined), the growth is 61.5%.

In the case of `N#Cc1c(NC(=O)c2ccc(C(F)(F)F)cc2)sc2c1CCC(O)=C2`, the growth was 38.7%.

As to `COc1ccc2[nH]cc(/C=N/Nc3ccc(Br)cn3)c2c1`, the growth is -24.5% (active).

In the case of `Cc1cc(C(F)(F)F)ccc1C(=O)Nc1sc2c(c1C#N)CCC(=O)C2`, the growth is -64.4% (active).

In the case of `Cc1ccc(F)cc1N/C=c1\s/c(=C(\C#N)C(=O)Nc2ccccc2)n(-c2ccccc2)c1=O`, the growth is 27.6%.

Regarding `CCCn1c(=O)c2[nH]c(-c3ccc(OCc4nc5ccc(C)cc5[nH]4)cc3)nc2n(CCC)c1=O`, the growth is -43.2% (active).

As for `O=C(O)CCCCCCCCCCN1C(=O)/C(=C/c2cnc(-c3ccccc3)s2)SC1=S`, the growth is 52.1%.

As to `O=C1NC(=NC2CCCCCC2)N/C1=C\c1ccc2ncoc2c1`, the growth is 51.3%.

As to `COc1ccc2[nH]c(=O)c(CSc3cccc(N)c3)cc2c1`, the growth was 76.5%.

As for `O=C(c1ccc(Cl)cc1)C1[C@H](c2ccc(Br)cc2)[C@@H](c2ccccc2)NC12C(=O)Nc1ccc(Cl)cc12` (some centres undefined), the growth is -69.2% (active).

For the molecule `C=CC(=O)Nc1ccc(C(=O)/C=C/c2ccc(N(C)CCF)cc2)c(O)c1`, the growth was -3.32% (active).

As to `COc1cccc(/C=C2\N=C(C)N(CCc3ccc(S(N)(=O)=O)cc3)C2=O)c1`, the growth is 92.8%.

As for `N#Cc1c(NC(=O)c2ccc(C(F)(F)F)cc2)sc2c1CCC(=O)C2`, the growth was -57% (active).

As for `COc1cc2oc(-c3cccc(C(=O)Nc4ccc(Cl)cc4)c3)cc(=O)c2c(OCCNC(=O)CNC(=O)OC(C)(C)C)c1OC`, the growth was 54.7%.

On to `Cc1ccc(C(=O)NNC(=O)CSc2nc3ccccc3c(=O)[nH]2)cc1`, for which the growth was 90.6%.

With `Brc1ccc(/C=N/Nc2ncnc3sc4c(c23)CCN(Cc2ccccc2)C4)cc1`, the growth is 67%.

In the case of `Cc1cc2nc3c4ccccc4n(CCO)c3nc2cc1C`, the growth is 34.9%.

For the molecule `O=C1NC(=NC23CC4CC(CC(C4)C2)C3)N/C1=C\c1ccc2ncccc2n1`, the growth is -14.6% (active).

For `CN1CCN(Cc2ccc(C(=O)Nc3cccc(Nc4ccc5cc(O)ccc5n4)c3)cc2C(F)(F)F)CC1`, the growth was -46.2% (active).

A further assay concerns NCI-H522 lung. The description is as above. The settings on record: 10 µM.
As for `O=C(Nc1ccc(I)cc1F)c1cc(-c2ccc(F)cc2F)ccc1O`, the growth was -9.59% (active).

Turning to `CN1CCN(c2ccc(C(=O)/C=C/c3ccc(C#N)cc3)cc2)CC1`, the growth is 81.5%.

Take `Cc1ccc([N+](=O)[O-])c(C(=O)Nc2ccc(-c3ccc4c(c3)NC(=O)/C4=C\c3ccc[nH]3)cc2)c1`: the growth was 39.5%.

Take `CN1CCO/C1=C(/NC(=O)c1ccc(Cl)cc1)[P+](c1ccccc1)(c1ccccc1)c1ccccc1`: the growth was 58.4%.

As to `CNCc1cccc2c1OCCCCCC[C@@](C)(O)CC1(CC1)S(=O)(=O)c1ccc(cc1)-c1cnc(N)c(n1)C(=O)N2`, the growth was -87.2% (active).

Consider `Cc1cccc(NC(=O)CSc2nc3ccc(F)cc3c(=O)n2-c2ccc(Cl)cc2)c1C`, for which the growth was 77%.

As for `CC(=O)OC[C@@]1(C)C2CC[C@]3(C)C(CC=C4C5CC(C)(C)CC[C@]5(C(=O)Nc5ccccc5)CC[C@]43C)[C@@]2(C)C[C@@H](OC(C)=O)[C@@H]1OC(C)=O` (some centres undefined), the growth is 42%.

As for `CC1=C2C(=C[C@@](C)(COCOCCCl)[C@@H]2O)C(=O)[C@](C)(O)C12CC2`, the growth was -74.4% (active).

For `CCN1CCN(Cc2ccc(NC(=O)c3cccc(-n4cc(-c5ccc(NC(C)=O)nc5)nn4)c3)cc2C(F)(F)F)CC1`, the growth was 74.7%.

On to `O=C(c1ccc(O)cc1)C1[C@H](c2ccc(Br)cc2)[C@@H](c2ccccc2)NC12C(=O)Nc1ccccc12` (some centres undefined), for which the growth is 32.4%.

Turning to `Nc1nnc(-c2c[nH]c3ccc(F)cc23)c(-c2c[nH]c3ncccc23)n1`, the growth is 52.7%.

On to `O=C(c1ccc(Cl)cc1)C1[C@H](c2ccccc2Br)[C@@H](c2ccccc2)NC12C(=O)Nc1ccc(Cl)cc12` (some centres undefined), for which the growth is 3.07% (active).

Turning to `Cc1ccc(NCC(=O)Nn2c(COc3ccccc3)nc3ccccc3c2=O)cc1`, the growth was 71.7%.

On to `NS(=O)(=O)c1ccc(N=Nc2c(O)n(CC(=O)Nc3ccccc3Br)c3ccccc23)cc1`, for which the growth is 32.6%.

Turning to `CN(C(=O)c1ccc(C(F)(F)F)cc1C(F)(F)F)c1sc2c(c1C#N)CCC(=O)C2`, the growth was -59.7% (active).

For `CC(C)(C)Nc1nc2cc(Cl)c(Cl)cc2nc1S(C)(=O)=O`, the growth was -80.6% (active).

With `Cc1ccc(/C(N)=N/c2sc(-c3ccccc3)nc2-c2ccccc2)cc1`, the growth is 83%.

Regarding `O=c1cc(-c2ccccc2)oc2cc(OCCCNCc3ccccc3)cc(O)c12`, the growth was -62.6% (active).

Consider `CCOC(=O)C1NN(c2ccc(S(N)(=O)=O)cc2)c2nc3nc(-c4cccs4)cc(-c4cccs4)c3c(=O)n21` (centres undefined), for which the growth was 77.2%.

On to `N#Cc1c(NC(=O)c2ccc(C(F)(F)F)cc2)sc2c1CCC(O)=C2`, for which the growth is 1.61% (active).

In the case of `COc1ccc2[nH]cc(/C=N/Nc3ccc(Br)cn3)c2c1`, the growth was 38.5%.

As for `Cc1cc(C(F)(F)F)ccc1C(=O)Nc1sc2c(c1C#N)CCC(=O)C2`, the growth is -62.9% (active).

`Cc1ccc(F)cc1N/C=c1\s/c(=C(\C#N)C(=O)Nc2ccccc2)n(-c2ccccc2)c1=O`: the growth was 74.7%.

Turning to `CCCn1c(=O)c2[nH]c(-c3ccc(OCc4nc5ccc(C)cc5[nH]4)cc3)nc2n(CCC)c1=O`, the growth was 36.7%.

In the case of `O=C(O)CCCCCCCCCCN1C(=O)/C(=C/c2cnc(-c3ccccc3)s2)SC1=S`, the growth is 38.2%.

As for `O=C1NC(=NC2CCCCCC2)N/C1=C\c1ccc2ncoc2c1`, the growth is 12.6%.

Consider `COc1ccc2[nH]c(=O)c(CSc3cccc(N)c3)cc2c1`, for which the growth was 62.6%.

On to `O=C(c1ccc(Cl)cc1)C1[C@H](c2ccc(Br)cc2)[C@@H](c2ccccc2)NC12C(=O)Nc1ccc(Cl)cc12` (some centres undefined), for which the growth was -79.5% (active).

Consider `C=CC(=O)Nc1ccc(C(=O)/C=C/c2ccc(N(C)CCF)cc2)c(O)c1`, for which the growth was -76.9% (active).

`COc1cccc(/C=C2\N=C(C)N(CCc3ccc(S(N)(=O)=O)cc3)C2=O)c1`: the growth is 94.5%.

In the case of `N#Cc1c(NC(=O)c2ccc(C(F)(F)F)cc2)sc2c1CCC(=O)C2`, the growth is -57.3% (active).

For the molecule `COc1cc2oc(-c3cccc(C(=O)Nc4ccc(Cl)cc4)c3)cc(=O)c2c(OCCNC(=O)CNC(=O)OC(C)(C)C)c1OC`, the growth is 45.7%.

As for `Cc1ccc(C(=O)NNC(=O)CSc2nc3ccccc3c(=O)[nH]2)cc1`, the growth was 106%.

For `Brc1ccc(/C=N/Nc2ncnc3sc4c(c23)CCN(Cc2ccccc2)C4)cc1`, the growth was 90.4%.

As to `Cc1cc2nc3c4ccccc4n(CCO)c3nc2cc1C`, the growth was 78.8%.

For the molecule `O=C1NC(=NC23CC4CC(CC(C4)C2)C3)N/C1=C\c1ccc2ncccc2n1`, the growth was -20.6% (active).

In the case of `CN1CCN(Cc2ccc(C(=O)Nc3cccc(Nc4ccc5cc(O)ccc5n4)c3)cc2C(F)(F)F)CC1`, the growth was -68.8% (active).
